# Laboratory results from PubChem BioAssay AID1159580 (chemical genetic matrix, 2015).
# Where “and” joins values, the source holds several entries; their conditions need not be identical. Identical values can stand only once. The campaign covered roughly 5,500 compounds. About 2,000 (36%) were called active. Not shown: some 18% with an inconclusive outcome. This is one part of the list. Values without a mark were called inactive. Cut-off read from the data, not from the text of the source: active = normalized growth mostly below about 0.91 (no sharp cut-off); inconclusive = no clear call, values can overlap the other calls; inactive = mostly above about 0.92.
# Assay: chemical genetic growth profiling, strain panel (AID 1159580);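 note: tested at 20 µM; growth read once vehicle control cultures reached saturation at 30 °C; 1 = growth at the plate median or of vehicle wells; lower values mean less growth of the strain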
# Settings: S. cerevisiae deletion strains, growth OD
smiles,measurement,setting,value
CCc1nc(N)nc(N)c1-c1ccc(Cl)cc1,normalized growth,"locus YAL013W, strain DEP1, hits give low values",1.02
same,normalized growth,"locus YAL021C, strain ccr4, hits give low values",0.951
same,normalized growth,"locus YAL026C, strain drs2, hits give low values",0.967
same,normalized growth,"locus YAL030W, strain snc1, hits give low values",0.977
same,normalized growth,"locus YBL061C, strain skt5, hits give low values",0.97
same,normalized growth,"locus YBR009C, strain hhf1, hits give low values",0.997
same,normalized growth,"locus YBR021W, strain FUR4, hits give low values",1.02
same,normalized growth,"locus YBR023C, strain chs3, hits give low values",0.999
same,normalized growth,"locus YBR171W, strain sec66, hits give low values",0.969
same,normalized growth,"locus YBR229C, strain ROT2, hits give low values",1.01
same,normalized growth,"locus YBR231C, strain swc5, hits give low values",0.971
same,normalized growth,"locus YBR279W, strain paf1, hits give low values",0.994
same,normalized growth,"locus YCL011C, strain gbp2, hits give low values",0.978
same,normalized growth,"locus YCL016C, strain dcc1, hits give low values",0.997
same,normalized growth,"locus YCL029C, strain bik1, hits give low values",0.988
same,normalized growth,"locus YCL061C, strain MRC1, hits give low values",0.958
same,normalized growth,"locus YCL069W, strain vba3, hits give low values",0.986
same,normalized growth,"locus YCR088W, strain abp1, hits give low values",0.977
same,normalized growth,"locus YDL005C, strain med2, hits give low values",0.972
same,normalized growth,"locus YDL035C, strain GPR1, hits give low values",0.995
same,normalized growth,"locus YDL040C, strain nat1, hits give low values",0.973
same,normalized growth,"locus YDL074C, strain BRE1, hits give low values",0.987
same,normalized growth,"locus YDL101C, strain DUN1, hits give low values",1
same,normalized growth,"locus YDL134C, strain PPH21, hits give low values",1.01
same,normalized growth,"locus YDL185W, strain tfp1, hits give low values",1
same,normalized growth,"locus YDL192W, strain arf1, hits give low values",1
same,normalized growth,"locus YDR001C, strain nth1, hits give low values",0.969
same,normalized growth,"locus YDR069C, strain doa4, hits give low values",0.898 (active)
same,normalized growth,"locus YDR101C, strain arx1, hits give low values",0.987
same,normalized growth,"locus YDR137W, strain rgp1, hits give low values",1.02
same,normalized growth,"locus YDR150W, strain NUM1, hits give low values",1.01
same,normalized growth,"locus YDR159W, strain sac3, hits give low values",0.955
same,normalized growth,"locus YDR162C, strain NBP2, hits give low values",1.01
same,normalized growth,"locus YDR195W, strain ref2",0.979
same,normalized growth,"locus YDR297W, strain sur2, hits give low values",0.987
same,normalized growth,"locus YDR318W, strain mcm21, hits give low values",0.976
same,normalized growth,"locus YDR334W, strain swr1, hits give low values",0.936
same,normalized growth,"locus YDR335W, strain msn5, hits give low values",0.973
same,normalized growth,"locus YDR388W, hits give low values",0.974
same,normalized growth,"locus YDR392W, strain spt3, hits give low values",1.02
same,normalized growth,"locus YDR502C, strain sam2, hits give low values",0.996
same,normalized growth,"locus YEL003W, strain gim4, hits give low values",0.97
same,normalized growth,"locus YEL037C, strain rad23, hits give low values",0.969
same,normalized growth,"locus YEL061C, strain CIN8 (second series), hits give low values",0.966
same,normalized growth,"locus YEL061C, strain CIN8, hits give low values",1.01
same,normalized growth,"locus YER015W, strain faa2, hits give low values",0.985
same,normalized growth,"locus YER016W, strain bim1, hits give low values",1.01
same,normalized growth,"locus YER110C, hits give low values",0.999
same,normalized growth,"locus YER111C, strain swi4, hits give low values",0.983
same,normalized growth,"locus YER155C, strain BEM2 (second series), hits give low values",0.933
same,normalized growth,"locus YER155C, strain BEM2, hits give low values",1.01
same,normalized growth,"locus YER167W, strain BCK2, hits give low values",1.01
same,normalized growth,"locus YFR010W, strain ubp6, hits give low values",0.931
same,normalized growth,"locus YGL078C, strain dbp3, hits give low values",1
same,normalized growth,"locus YGL086W, strain mad1, hits give low values",0.994
same,normalized growth,"locus YGL167C, strain pmr1, hits give low values",0.981
same,normalized growth,"locus YGL173C, strain kem1, hits give low values",0.982
same,normalized growth,"locus YGL227W, strain vid30, hits give low values",0.959
same,normalized growth,"locus YGL240W, strain doc1, hits give low values",0.97
same,normalized growth,"locus YGL248W, strain PDE1, hits give low values",1.01
same,normalized growth,"locus YGL253W, strain hxk2, hits give low values",0.97
same,normalized growth,"locus YGR078C, strain PAC10, hits give low values",1
same,normalized growth,"locus YGR135W, strain pre9, hits give low values",0.979
same,normalized growth,"locus YGR229C, strain SMI1, hits give low values",1.01
same,normalized growth,"locus YGR252W, strain gcn5, hits give low values",0.981
same,normalized growth,"locus YHR013C, strain ard1, hits give low values",0.886
same,normalized growth,"locus YHR027C, strain rpn1, hits give low values",0.976
same,normalized growth,"locus YHR030C, strain SLT2, hits give low values",1.01 and 1.05
same,normalized growth,"locus YHR079C, strain IRE1 (second series), hits give low values",0.987
same,normalized growth,"locus YHR079C, strain IRE1, hits give low values",1.07
same,normalized growth,"locus YHR094C, strain hxt1, hits give low values",1
same,normalized growth,"locus YHR129C, strain ARP1, hits give low values",1.01
same,normalized growth,"locus YHR142W, strain chs7, hits give low values",0.95
same,normalized growth,"locus YHR200W, strain rpn10, hits give low values",1
same,normalized growth,"locus YIL066C, strain RNR3, hits give low values",1.01
same,normalized growth,"locus YIL073C, strain SPO22, hits give low values",1.31
same,normalized growth,"locus YIL125W, strain kgd1, hits give low values",1.01
same,normalized growth,"locus YIR030C, strain dcg1, hits give low values",1
same,normalized growth,"locus YJL092W, strain hpr5, hits give low values",0.956
same,normalized growth,"locus YJL095W, strain BCK1 (second series), hits give low values",0.979
same,normalized growth,"locus YJL095W, strain BCK1, hits give low values",0.982 and 1.04
same,normalized growth,"locus YJL115W, strain asf1, hits give low values",0.961
same,normalized growth,"locus YJL129C, strain trk1, hits give low values",0.927
same,normalized growth,"locus YJL134W, strain LCB3, hits give low values",1.01
same,normalized growth,"locus YJL154C, strain vps35, hits give low values",0.954
same,normalized growth,"locus YJL164C, strain tpk1, hits give low values",1
same,normalized growth,"locus YJL166W, strain qcr8, hits give low values",0.944
same,normalized growth,"locus YJL168C, strain set2, hits give low values",1
same,normalized growth,"locus YJL187C, strain SWE1 (second series), hits give low values",0.982
same,normalized growth,"locus YJR043C, strain POL32, hits give low values",0.992
same,normalized growth,"locus YJR066W, strain TOR1, hits give low values",0.994
